Out of some 39,000 compounds screened, about 3,300 (8.5%) were called active. The sample holds actives, similar compounds and a random draw of the others, so the mix is not that of the screen.
Each compound was assayed on HepG2 (assay: cytotoxicity call (relative viability < 0.9)). Conditions: 10 µM.

Row | Compound | cytotoxicity call
1 | O=c1ccc(-c2ccncc2)n[nH]1 | inactive
2 | COc1ccc2c(c1)OCC(=Cc1ccc(OC)c(O)c1)C2=O | active
3 | C[C@@H]1CN([C@H](C)CO)S(=O)(=O)c2ccc(C#C[C@@H](C)O)cc2O[C@H]1CN(C)C(=O)c1ccccc1 | inactive
4 | C[C@@H]1CCCCO[C@@H](CN(C)S(=O)(=O)c2ccccc2)[C@@H](C)CN([C@@H](C)CO)C(=O)c2cc(NC(=O)Nc3ccc(C(F)(F)F)cc3)ccc2O1 | inactive
5 | COc1cccc(C#Cc2ccc([C@@H]3[C@H]4CN(S(=O)(=O)c5ccccc5C)CC(=O)N4[C@H]3CO)cc2)c1 | inactive
6 | C[C@H](CO)N1C[C@H](C)[C@H](CN(C)Cc2ccc(C(F)(F)F)cc2)OCCCC[C@H](C)Oc2ccc(NC(=O)Nc3ccc4c(c3)OCO4)cc2C1=O | inactive
7 | CO[C@H]1CN(C)C(=O)c2cc(NC(=O)NC3CCCCC3)ccc2OC[C@H](C)N(CCc2ccccc2)C[C@@H]1C | inactive
8 | COCCOC(=O)N1C(=O)[C@@]2(c3cc(C#CCNC(N)=O)ccc31)[C@H](c1ccc(O)cc1)N1[C@H](c3ccccc3)[C@H](c3ccccc3)OC(=O)[C@H]1[C@@H]2C(=O)N1CCc2cc(OC)c(OC)cc2C1 | inactive
9 | C[C@H](CO)N1C[C@H](C)[C@H](CN(C)C)Oc2cc(C#C[C@@H](C)O)ccc2S1(=O)=O | inactive
10 | COc1cccc(CN(C)C[C@@H]2OCc3ccccc3-c3c(n(C)c4ccccc34)C(=O)N([C@H](C)CO)C[C@H]2C)c1 | inactive
11 | C[C@@H]1CN([C@H](C)CO)C(=O)c2cc(NS(=O)(=O)c3ccc(Cl)cc3)ccc2O[C@@H](C)CCCCO[C@@H]1CN(C)C(=O)CCC(F)(F)F | inactive
12 | C[C@@H]1CN([C@@H](C)CO)C(=O)Cc2cc(NC(=O)CCN3CCOCC3)ccc2O[C@@H]1CN(C)S(=O)(=O)c1cccs1 | inactive
13 | C[C@H]1CCCCO[C@H](CN(C)C(=O)CCC(F)(F)F)[C@@H](C)CN([C@@H](C)CO)C(=O)c2cc(NS(=O)(=O)c3cccs3)ccc2O1 | inactive
14 | Cc1noc(C)c1NC(=O)N(C)C[C@H]1OCCCC[C@@H](C)Oc2ccc(NC(=O)Cc3ccccc3)cc2C(=O)N([C@@H](C)CO)C[C@@H]1C | inactive
15 | Cc1cc(-c2ccccc2)oc2cc3ccccc3c1-2 | inactive
16 | CC(=O)OC1C(=O)C2(C)C(O)CC3OCC3(OC(C)=O)C2C(OC(=O)c2ccccc2)C2(O)CC(OC(=O)C(O)C(NC(=O)c3ccccc3)c3ccccc3)C(C)=C1C2(C)C (configuration not stated) | active
17 | CNCCC(Oc1cccc2ccccc12)c1cccs1.Cl (configuration not stated) | active
18 | C=c1cc(C)ccc1=C1NN=C(NC(C)=O)O1 | inactive
19 | C[C@@H]1CN([C@@H](C)CO)C(=O)c2cc(NS(=O)(=O)c3cccs3)ccc2O[C@H]1CN(C)Cc1ccncc1 | inactive
20 | O=C1CN(S(=O)(=O)Cc2ccccc2)C[C@@H]2[C@@H](c3ccc(C#Cc4ccc(F)cc4)cc3)[C@H](CO)N12 | active

Row | Compound | cytotoxicity call
21 | Cc1noc(C)c1S(=O)(=O)N(C)C[C@H]1Oc2ccc(NC(=O)c3ccncc3)cc2C(=O)N([C@H](C)CO)C[C@@H]1C | inactive
22 | CCCNC(=O)c1cc2c(c(-c3cccc(-c4ccc(F)cc4)c3)n1)[C@@H](CCO)N([S@](=O)C(C)(C)C)C2 | inactive
23 | Cc1noc(C)c1S(=O)(=O)Nc1ccc2c(c1)C(=O)N([C@@H](C)CO)C[C@@H](C)[C@@H](CN(C)S(=O)(=O)c1ccccc1)O2 | inactive
24 | C[C@H]1CCCCO[C@@H](CN(C)S(=O)(=O)c2ccccc2)[C@@H](C)CN([C@@H](C)CO)C(=O)c2cc(NC(=O)Nc3ccc(C(F)(F)F)cc3)ccc2O1 | active
25 | O=S1(=O)C[C@H](NC[C@H]2C[C@@H]3C=C[C@H]2C3)[C@@H](O)C1 | inactive
26 | Cc1noc(C)c1NC(=O)Nc1ccc2c(c1)CC(=O)N([C@H](C)CO)C[C@@H](C)[C@@H](CN(C)Cc1ccc(C(F)(F)F)cc1)O2 | inactive
27 | Nc1nc2nc[nH]c2c(=O)[nH]1 | inactive
28 | Cc1ccc(S(=O)(=O)Nc2ccc3c(c2)C(=O)N([C@H](C)CO)C[C@H](C)[C@@H](CN(C)S(=O)(=O)c2ccc(F)cc2)OCCCC[C@H](C)O3)cc1 | inactive
29 | C=CCn1c(N2CCN(c3ccc(OC)cc3)CC2)nc2c1c(=O)n(C)c(=O)n2C | inactive
30 | C[C@H]1CN([C@@H](C)CO)C(=O)c2c(c3ccccc3n2C)-c2ccccc2CO[C@@H]1CN(C)C(=O)c1cc(Cl)cc(Cl)c1 | inactive
31 | O=C(Nc1ccccc1)N1c2ccccc2CCc2ccccc21 | inactive
32 | C[C@@H]1CN([C@H](C)CO)C(=O)c2cccc(NS(=O)(=O)c3cccs3)c2O[C@@H]1CN(C)S(=O)(=O)c1ccc(F)cc1 | inactive
33 | COCC(=O)N(C)C[C@H]1Oc2cc(C#C[C@@H](C)O)ccc2S(=O)(=O)N([C@@H](C)CO)C[C@H]1C | inactive
34 | O=c1[nH]c(=O)c2ccccc2o1 | inactive
35 | CC(=O)N1CCO[C@H]2CCN(C(=O)c3ccn(C)n3)C[C@H]21 | inactive
36 | C[C@H]1CNC(=CC(=O)c2ccccc2)C(=O)N1 | inactive
37 | Cc1noc(C)c1S(=O)(=O)Nc1ccc2c(c1)CC(=O)N([C@H](C)CO)C[C@H](C)[C@H](CN(C)C(=O)Nc1ccccc1)O2 | inactive
38 | C[C@@H]1CN([C@H](C)CO)C(=O)c2c(c3ccccc3n2C)-c2ccccc2CO[C@H]1CN(C)Cc1ccccc1 | active
39 | Cc1noc(C)c1S(=O)(=O)Nc1ccc2c(c1)C(=O)N([C@@H](C)CO)C[C@H](C)[C@@H](CN(C)CC1CCCCC1)OCCCC[C@@H](C)O2 | inactive
40 | CC(C)NC(=O)N(C)C[C@H]1Oc2ccc(NC(=O)CCC(F)(F)F)cc2CC(=O)N([C@H](C)CO)C[C@H]1C | inactive
